Inconclusive results are not listed. A call without a number means that no potency is given here. Calls of active or inactive are those of the source. Calls come from the whole dose curve.
experiment: Primary qHTS for inhibitors of MERS-S pseudo-typed particle cell entry (AID 1479149); settings: MERS-S pseudotyped particle entry, luciferase; series mostly up to 57.1 µM; note: nearly all actives have a fitted effect of over 60% in size

SMILES	Potency
Nc1ccc(S(N)(=O)=O)cc1	inactive
Cc1cc(C)c(NC(=O)CN(CC(=O)O)CC(=O)O)c(C)c1Br	inactive
COc1cc2c3cc1Oc1cc(ccc1O)C[C@@H]1c4c(cc(OC)c(O)c4Oc4ccc(cc4)C[C@@H]3N(C)CC2)CC[N+]1(C)C	inactive
CN1[C@@H]2CC(OC(=O)[C@H](CO)c3ccccc3)C[C@H]1[C@@H]1O[C@@H]12 (stereo partly drawn)	inactive
CC(C)(C)NCC(O)COc1ccccc1OCC1CCCO1 (stereo not drawn)	inactive
CC(=O)CC(c1ccc([N+](=O)[O-])cc1)c1c(O)c2ccccc2oc1=O (stereo not drawn)	inactive
CCC(Cc1c(I)cc(I)c(N)c1I)C(=O)O (stereo not drawn)	inactive
CCCCCCCCCCCCCCCCCC(=O)O	inactive
CCc1cc(C(N)=S)ccn1	inactive
CC1CCc2c(N3CCC(O)CC3)c(F)cc3c(=O)c(C(=O)O)cn1c23 (stereo not drawn)	inactive
O=C(CO)[C@@H](O)[C@H](O)[C@@H](O)CO	inactive
CC(=O)OCC1=C(C(=O)O)N2C(=O)[C@@H](NC(=O)Cc3cccs3)[C@H]2SC1	inactive
COc1ccc(O)cc1	inactive
CC(=O)NC[C@H]1CN(c2ccc(N3CCOCC3)c(F)c2)C(=O)O1	inactive
CC1CC(OC(=O)c2ccccc2O)CC(C)(C)C1 (stereo not drawn)	inactive
CC(=O)NCc1c(I)c(NC(C)=O)c(I)c(C(=O)O)c1I	inactive
CN1C(CSCC(F)(F)F)Nc2cc(Cl)c(S(N)(=O)=O)cc2S1(=O)=O (stereo not drawn)	inactive
O=C(Oc1ccccc1C(=O)O)c1ccccc1O	inactive
OC[C@H]1O[C@@H](n2cnc3c2NC=NC[C@H]3O)C[C@@H]1O	inactive

SMILES	Potency
CC(=O)c1ccc(S(=O)(=O)NC(=O)NC2CCCCC2)cc1	inactive
COCCCOc1ccnc(CS(=O)c2nc3ccccc3[nH]2)c1C (stereo not drawn)	inactive
O=C(c1ccccc1)c1ccccc1	inactive
Cc1ccc(C(=O)C(=O)O)cc1C	inactive
CC[N+](CC)(CCNC(=O)C(=O)NCC[N+](CC)(CC)Cc1ccccc1Cl)Cc1ccccc1Cl	inactive
CC[C@H](C)[C@H](N)C(=O)O	inactive
COC(=O)C(c1ccccc1)C1CCCCN1 (stereo not drawn)	inactive
O=C(COCCOCCOCC(=O)Nc1c(I)cc(I)c(C(=O)O)c1I)Nc1c(I)cc(I)c(C(=O)O)c1I	inactive
CC(=O)OCC(=O)[C@@]1(O)CC[C@H]2[C@@H]3CCC4=CC(=O)CC[C@]4(C)[C@H]3C(=O)C[C@@]21C	inactive
Nc1ccn([C@@H]2CS[C@H](CO)O2)c(=O)n1	inactive
CC(C)(C)C(=O)Oc1ccc(S(=O)(=O)Nc2ccccc2C(=O)NCC(=O)O)cc1	inactive
NCCNCCNCCN	inactive
NS(=O)(=O)c1cc(C(=O)O)cc(N2CCCC2)c1Oc1ccccc1	inactive
Nc1nc(=O)n([C@@H]2CS[C@H](CO)O2)cc1F	inactive
C[C@]12C=CC(=O)C=C1CC[C@@H]1[C@@H]2C(=O)C[C@@]2(C)[C@H]1CC[C@]2(O)C(=O)CO	inactive
CC(C)=CCC/C(C)=C/CO	inactive
CC(=O)Nc1ccc(OC(=O)c2ccccc2OC(C)=O)cc1	inactive
C[C@@H]1C[C@H]2[C@@H]3C[C@H](F)C4=CC(=O)C=C[C@]4(C)[C@@]3(F)[C@@H](O)C[C@]2(C)[C@@]1(O)C(=O)CO	inactive
C[N+](C)(CCOc1ccccc1)Cc1cccs1	inactive

From PubChem BioAssay (NCATS)
